PubChem BioAssay (Tox21)
Inconclusive results are not listed. The source made the active and inactive calls. Unless noted, calls come from the whole dose curve; as a rule, active = well fitted curve in the direction sought with a large enough effect in the repeat runs; inconclusive = weak or mixed curves; inactive = no such curve, though single readings can be large; an effect the other way counts as inactive or inconclusive.

Tests used:
[1] = qHTS assay for small molecules that induce genotoxicity in human embryonic kidney cells expressing luciferase-tagged ATAD5 - cell viability (AID 651634; calls by dose curve; note: nearly all actives have a fitted effect of over 25% in size)
Summary of the method: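 Cytotoxicity counter-readout: after 15.5 hr compound treatment at 37C, live-cell protease activity in ATAD5-luciferase HEK293T cells measured by CellTiter-Fluor fluorescence, 30 min development at 37C.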

[2] = qHTS assay to test for compound auto fluorescence at 535 nm (green) in HEK293 cell free culture (AID 720682)
Summary of the method: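 Green-channel intensity (Ex/Em 485/535 nm) was recorded from compound-treated wells containing only DMEM with 10% FBS. Fluorescein provided the equivalency standard.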

[3] = qHTS assay to identify small molecule antagonists of the glucocorticoid receptor (GR) signaling pathway - cell viability counter screen (AID 720693); note: nearly all actives have a fitted effect of over 55% in size
[4] = qHTS assay for identifying genotoxic compounds that show differential cytotoxicity against isogenic chicken DT40 cell lines with known DNA damage response pathways - wild type cell line (AID 743012); note: nearly all actives have a fitted effect of over 60% in size
Summary of the method: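 Viability by ATP luminescence (CellTiter-Glo, 30 min RT) after 40 h compound treatment at 37 C/5% CO2, using 300 parental DNA repair-proficient DT40 cells per well.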

[5] = qHTS assay for identifying genotoxic compounds that show differential cytotoxicity against isogenic chicken DT40 cell lines with known DNA damage response pathways - Rev3 mutant cell line (AID 743014); note: nearly all actives have a fitted effect of over 55% in size
[6] = qHTS assay for identifying genotoxic compounds that show differential cytotoxicity against isogenic chicken DT40 cell lines with known DNA damage response pathways - Rad54/Ku70 mutant cell line (AID 743015); note: nearly all actives have a fitted effect of over 60% in size
[7] = qHTS assay to identify small molecule antagonists of the androgen receptor (AR) signaling pathway - cell viability counter screen (AID 743033; note: nearly all actives have a fitted effect of over 45% in size)
[8] = qHTS assay to identify small molecule antagonists of the androgen receptor (AR) signaling pathway using the MDA cell line - cell viability counter screen (AID 743041; note: nearly all actives have a fitted effect of over 45% in size)
Summary of the method: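 qHTS viability read-out; MDA-kb2 AR-luc; R1881-stimulated; 16 h exposure at 37C, 0% CO2; CellTiter-Fluor, 30 min; fluorescence intensity.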

[9] = qHTS assay to identify small molecule antagonists of the thyroid receptor (TR) signaling pathway - cell viability counter screen (AID 743064); note: nearly all actives have a fitted effect of over 50% in size
Summary of the method: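 In rat pituitary GH3.TRE-Luc reporter cells co-exposed to compound and 1 nM T3 for 23.5 h, cytotoxicity was assessed with CellTiter-Fluor in the same wells, read by fluorescence.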

[10] = tested on: thyroid hormone receptor (rat, GH3 cells); experiment: qHTS assay to identify small molecule agonists of the thyroid receptor (TR) signaling pathway (AID 743066; calls by dose curve)
[11] = qHTS assay to identify small molecule antagonists of the estrogen receptor alpha (ER-alpha) signaling pathway using the BG1 cell line - cell viability counter screen (AID 743081);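 note: compound given together with 17beta-estradiol as the ER stimulus; series mostly up to about 70 µM; nearly all actives have a fitted effect of over 45% in size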
[12] = qHTS assay to identify small molecule that activate the aryl hydrocarbon receptor (AhR) signaling pathway - cell viability counter screen (AID 743086);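 note: HepG2 liver cells carrying the AhR DRE luciferase reporter; series mostly up to about 70 µM; nearly all actives have a fitted effect of over 45% in size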
Summary of the method: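 HepG2-AhR-luc (HG2L7.5c1) cells, 4000/well, were preincubated 5 h at 37C, exposed to compound in qHTS format for 24 hr at 37C, then given CellTiter-Fluor for 30 min; viability was read as fluorescence in the reporter wells.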

[13] = qHTS assay for small molecule agonists of the p53 signaling pathway (AID 651631; calls by dose curve; note: nearly all actives have a fitted effect of over 15% in size)
Summary of the method: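 We treat p53RE-bla HCT-116 cells with compounds for 16 h at 37 °C, add LiveBLAzer B/G FRET substrate for 2 h at room temperature, and measure fluorescence intensity.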

[14] = qHTS assay for small molecules that induce genotoxicity in human embryonic kidney cells expressing luciferase-tagged ATAD5 (AID 651632); note: nearly all actives have a fitted effect of over 15% in size
Summary of the method: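 A rise in luciferase signal from ATAD5-tagged HEK293T cells marks genetic stress. Cells were exposed to compounds for 16 hr at 37C, 5% CO2, then luciferase was quantified after a 30 min room-temperature incubation with Amplite.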

[15] = qHTS assay for small molecule agonists of the p53 signaling pathway - cell viability (AID 651633; calls by dose curve;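 note: p53RE-bla HCT reporter cells with a stable beta-lactamase p53 reporter; series mostly up to about 83 µM; nearly all actives have a fitted effect of over 30% in size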)
Summary of the method: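 p53RE-bla cells, seeded at 4,000 per well and rested 5 h at 37 C/5% CO2, received compounds in DMSO for 16 h at 37 C. CellTiter-Glo was then added, and luminescence was read after 30 min at room temperature to gauge cytotoxicity.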

[16] = qHTS assay for small molecule disruptors of the mitochondrial membrane potential - cell viability (AID 720634; calls by dose curve;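 note: human HepG2 liver cancer cells; series mostly up to about 83 µM; nearly all actives have a fitted effect of over 20% in size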)
Summary of the method: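 Cytotoxicity was quantified from ATP content by CellTiter-Glo luminescence in the same wells as the MMP dye read-out. HepG2 (2,000 cells/well) were plated overnight and exposed to compounds for 1 hr at 37 C.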

[17] = qHTS assay for small molecule disruptors of the mitochondrial membrane potential (AID 720635)
Summary of the method: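 HepG2 cells (2,000/well) attached overnight at 37C, then took compound for 1 hr at 37C, 5% CO2. Mito-MPS dye was added for 30 min; fluorescence was read at 490/535 nm (monomers) and 540/590 nm (aggregates).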

[18] = target: Glucocorticoid receptor (Homo sapiens) (UniProt P04150); experiment: qHTS assay to identify small molecule agonists of the glucocorticoid receptor (GR) signaling pathway (AID 720691; active = well fitted activation curve with a large enough effect in the signal ratio in the repeat runs, not every such curve was filed as active; the % refers to the signal ratio)
Summary of the method: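 Agonist-mode qHTS in HeLa cells stably expressing a glucocorticoid-response-element beta-lactamase reporter. Fluorescence intensity read with FRET substrate (2 h, room temperature) after 18 h compound treatment at 37 C.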

[19] = target: Glucocorticoid receptor (Homo sapiens) (UniProt P04150); experiment: qHTS assay to identify small molecule antagonists of the glucocorticoid receptor (GR) signaling pathway (AID 720692; active = well fitted inhibition curve with a large enough effect in the signal ratio in the repeat runs, not every such curve was filed as active; the % refers to the signal ratio)
Summary of the method: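 Inhibition of dexamethasone-driven (5 nM final) beta-lactamase expression was measured in GRE-reporter HeLa cells over 18 h at 37C. Fluorescence was read after 2 h with the B/G FRET substrate at room temperature.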

[20] = target: Androgen receptor (Homo sapiens) (UniProt P10275); experiment: qHTS assay to identify small molecule antagonists of the androgen receptor (AR) signaling pathway (AID 743035; active = well fitted inhibition curve with a large enough effect in the signal ratio in the repeat runs, not every such curve was filed as active; the % refers to the signal ratio)
Summary of the method: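 Antagonist mode: AR-bla HEK293 cells co-treated with test compounds and agonist R1881 for 16 h at 37C, 5% CO2. Beta-lactamase activity read as FRET fluorescence after 2 h room-temperature substrate loading.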

[21] = target: Androgen receptor (Homo sapiens) (UniProt P10275); experiment: qHTS assay to identify small molecule agonists of the androgen receptor (AR) signaling pathway using the MDA cell line (AID 743040; note: nearly all actives have a fitted effect of over 20% in size)
Summary of the method: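 Agonist activity is measured as luciferase luminescence in human MDA-kb2 cells whose MMTV reporter responds to both AR and GR. Compounds in DMSO incubate 16 h at 37C, 0% CO2, and ONE-Glo is read after 30 min.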

[22] = target: Androgen receptor (Homo sapiens) (UniProt P10275); experiment: qHTS assay to identify small molecule antagonists of the androgen receptor (AR) signaling pathway using the MDA cell line (AID 743042; note: nearly all actives have a fitted effect of over 55% in size)
Summary of the method: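 MDA-kb2 cells (human breast carcinoma, stably carrying an MMTV-luciferase reporter responsive to AR and GR) were plated at 3,000 cells/well and preincubated 5 hr at 37C, then given compound plus R1881 agonist for 16 h. ONE-Glo luminescence was read.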

[23] = target: Estrogen receptor (Homo sapiens) (UniProt P03372); experiment: qHTS assay to identify small molecule antagonists of the estrogen receptor alpha (ER-alpha) signaling pathway (AID 743069; active = well fitted curve in the direction sought with a large enough effect in the signal ratio in the repeat runs, not every such curve was filed as active; the % refers to the signal ratio)
Summary of the method: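 Screening used a UAS-driven beta-lactamase reporter integrated into HEK293 cells expressing ER-alpha, stimulated with 17beta-estradiol alongside test compounds over 18 hr at 37C; signal came from LiveBLAzer B/G FRET fluorescence.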

[24] = qHTS assay to identify small molecule antagonists of the estrogen receptor alpha (ER-alpha) signaling pathway - cell viability counter screen (AID 743074; calls by dose curve; note: nearly all actives have a fitted effect of over 45% in size)
[25] = target: Estrogen receptor (Homo sapiens) (UniProt P03372); experiment: qHTS assay to identify small molecule agonists of the estrogen receptor alpha (ER-alpha) signaling pathway (AID 743075; calls by dose curve)
[26] = target: Estrogen receptor (Homo sapiens) (UniProt P03372); experiment: qHTS assay to identify small molecule agonists of the estrogen receptor alpha (ER-alpha) signaling pathway using the BG1 cell line (AID 743079); note: nearly all actives have a fitted effect of over 20% in size
[27] = qHTS assay to identify small molecule antagonists of the estrogen receptor alpha (ER-alpha) signaling pathway using the BG1 cell line (AID 743080; calls by dose curve;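 note: BG1 cells stimulated with 17beta-estradiol alongside compound; series mostly up to about 70 µM; nearly all actives have a fitted effect of over 25% in size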)
Summary of the method: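 BG1Luc4E2, endogenous ER-alpha, 4xERE-luc; 5 d charcoal-stripped FBS, phenol red free; 24 h plating; cpd + 17beta-estradiol 21.5 h, 37 C/5% CO2; CellTiter-Fluor viability 30 min, then ONE-Glo luciferase 30 min RT.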

Aromatase (Homo sapiens) = Aromatase (Homo sapiens) (UniProt P11511); experiment: qHTS assay to identify aromatase inhibitors (AID 743083); note: series mostly up to about 70 µM; nearly all actives have a fitted effect of over 55% in size
[28] = qHTS assay to identify aromatase inhibitors - cell viability counter screen (AID 743084)
[29] = target: Aryl hydrocarbon receptor (Homo sapiens) (UniProt P35869); experiment: qHTS assay to identify small molecule that activate the aryl hydrocarbon receptor (AhR) signaling pathway (AID 743085);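 note: HG2L7.5c1 human HepG2 liver cells with stably integrated DRE-driven firefly reporter; series mostly up to about 70 µM; nearly all actives have a fitted effect of over 15% in size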
Summary of the method: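 AhR agonist activity is inferred from enhanced light output of a DRE-controlled firefly luciferase reporter in HepG2 cells, measured with ONE-Glo following 24 h treatment at 37C.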

[30] = target: Peroxisome proliferator-activated receptor gamma (Homo sapiens) (UniProt P37231); experiment: qHTS assay to identify small molecule agonists of the peroxisome proliferator-activated receptor gamma (PPARg) signaling pathway (AID 743094; active = well fitted activation curve with a large enough effect in the signal ratio in the repeat runs, not every such curve was filed as active; the % refers to the signal ratio)
Summary of the method: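 Agonist activity was taken from a beta-lactamase reporter (FRET substrate, 1 h at room temperature) in HEK293H cells carrying a PPARg UAS-bla construct. Compounds in DMSO were incubated 17 h at 37C after a 5 h cell pre-incubation.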

Measured: Potency

Chain of Estrogen receptor (Homo sapiens) (P03372 whole entry, looked up): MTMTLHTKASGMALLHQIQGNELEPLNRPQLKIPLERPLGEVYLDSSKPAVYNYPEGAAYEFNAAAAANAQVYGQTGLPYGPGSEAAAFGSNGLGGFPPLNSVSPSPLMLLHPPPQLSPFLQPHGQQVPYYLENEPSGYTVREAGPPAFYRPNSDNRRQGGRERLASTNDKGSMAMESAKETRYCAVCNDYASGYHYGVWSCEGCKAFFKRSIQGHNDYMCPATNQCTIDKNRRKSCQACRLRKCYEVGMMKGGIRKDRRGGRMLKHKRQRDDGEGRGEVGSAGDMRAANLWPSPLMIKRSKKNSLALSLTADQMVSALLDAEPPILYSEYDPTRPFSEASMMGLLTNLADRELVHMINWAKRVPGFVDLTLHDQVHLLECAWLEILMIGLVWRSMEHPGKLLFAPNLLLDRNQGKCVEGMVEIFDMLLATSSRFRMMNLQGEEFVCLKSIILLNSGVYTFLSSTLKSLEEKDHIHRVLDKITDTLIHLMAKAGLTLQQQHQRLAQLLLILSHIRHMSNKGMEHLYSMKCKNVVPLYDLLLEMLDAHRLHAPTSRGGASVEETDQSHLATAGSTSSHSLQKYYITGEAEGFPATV
Chain of Androgen receptor (Homo sapiens) (P10275 whole entry, looked up): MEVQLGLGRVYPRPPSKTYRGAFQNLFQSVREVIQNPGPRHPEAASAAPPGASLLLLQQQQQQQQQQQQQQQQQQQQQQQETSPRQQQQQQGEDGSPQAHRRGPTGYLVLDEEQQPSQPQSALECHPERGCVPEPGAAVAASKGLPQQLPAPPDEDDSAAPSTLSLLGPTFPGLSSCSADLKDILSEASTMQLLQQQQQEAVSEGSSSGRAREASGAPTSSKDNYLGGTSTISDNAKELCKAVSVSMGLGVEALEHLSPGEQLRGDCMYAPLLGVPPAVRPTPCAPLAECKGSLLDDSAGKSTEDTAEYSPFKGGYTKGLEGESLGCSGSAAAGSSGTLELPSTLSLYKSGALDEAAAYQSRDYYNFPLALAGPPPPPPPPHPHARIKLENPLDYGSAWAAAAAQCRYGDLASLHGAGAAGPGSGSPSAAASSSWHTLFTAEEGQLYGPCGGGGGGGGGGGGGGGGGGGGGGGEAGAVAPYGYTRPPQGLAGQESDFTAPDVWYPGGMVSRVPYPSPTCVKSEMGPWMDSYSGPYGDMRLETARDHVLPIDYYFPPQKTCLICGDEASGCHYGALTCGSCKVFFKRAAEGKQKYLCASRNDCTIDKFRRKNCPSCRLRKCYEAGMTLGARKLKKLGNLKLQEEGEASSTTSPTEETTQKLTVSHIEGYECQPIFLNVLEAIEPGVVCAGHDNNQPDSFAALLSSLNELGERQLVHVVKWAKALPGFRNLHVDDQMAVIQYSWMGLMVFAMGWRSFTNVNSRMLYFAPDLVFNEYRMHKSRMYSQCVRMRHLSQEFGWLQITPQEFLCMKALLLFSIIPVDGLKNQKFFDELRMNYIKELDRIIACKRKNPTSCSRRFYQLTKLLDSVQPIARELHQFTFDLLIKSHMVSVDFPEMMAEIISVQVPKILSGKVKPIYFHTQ
Chain of Glucocorticoid receptor (Homo sapiens) (P04150 whole entry, looked up): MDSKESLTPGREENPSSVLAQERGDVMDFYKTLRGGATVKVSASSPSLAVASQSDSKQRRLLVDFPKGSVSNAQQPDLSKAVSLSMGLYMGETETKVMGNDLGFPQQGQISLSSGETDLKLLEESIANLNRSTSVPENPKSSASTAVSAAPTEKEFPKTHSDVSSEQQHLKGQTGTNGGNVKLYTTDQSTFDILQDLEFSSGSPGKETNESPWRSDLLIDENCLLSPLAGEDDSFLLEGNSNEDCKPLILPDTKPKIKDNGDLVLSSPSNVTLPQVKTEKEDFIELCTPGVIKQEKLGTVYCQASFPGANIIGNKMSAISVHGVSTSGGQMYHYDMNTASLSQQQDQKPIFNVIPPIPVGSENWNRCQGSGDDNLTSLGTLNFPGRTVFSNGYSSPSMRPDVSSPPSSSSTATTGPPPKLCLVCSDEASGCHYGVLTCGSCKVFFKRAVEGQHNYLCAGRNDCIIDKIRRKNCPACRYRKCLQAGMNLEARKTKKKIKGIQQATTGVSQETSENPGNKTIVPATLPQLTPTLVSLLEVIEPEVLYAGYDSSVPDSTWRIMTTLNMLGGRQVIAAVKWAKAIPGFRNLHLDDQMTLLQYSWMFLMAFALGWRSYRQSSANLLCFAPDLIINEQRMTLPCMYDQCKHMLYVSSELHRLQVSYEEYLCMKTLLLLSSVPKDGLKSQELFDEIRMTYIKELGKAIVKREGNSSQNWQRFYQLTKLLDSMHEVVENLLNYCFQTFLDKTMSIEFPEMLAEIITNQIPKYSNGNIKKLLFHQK
Chain of Aryl hydrocarbon receptor (Homo sapiens) (P35869 whole entry, looked up): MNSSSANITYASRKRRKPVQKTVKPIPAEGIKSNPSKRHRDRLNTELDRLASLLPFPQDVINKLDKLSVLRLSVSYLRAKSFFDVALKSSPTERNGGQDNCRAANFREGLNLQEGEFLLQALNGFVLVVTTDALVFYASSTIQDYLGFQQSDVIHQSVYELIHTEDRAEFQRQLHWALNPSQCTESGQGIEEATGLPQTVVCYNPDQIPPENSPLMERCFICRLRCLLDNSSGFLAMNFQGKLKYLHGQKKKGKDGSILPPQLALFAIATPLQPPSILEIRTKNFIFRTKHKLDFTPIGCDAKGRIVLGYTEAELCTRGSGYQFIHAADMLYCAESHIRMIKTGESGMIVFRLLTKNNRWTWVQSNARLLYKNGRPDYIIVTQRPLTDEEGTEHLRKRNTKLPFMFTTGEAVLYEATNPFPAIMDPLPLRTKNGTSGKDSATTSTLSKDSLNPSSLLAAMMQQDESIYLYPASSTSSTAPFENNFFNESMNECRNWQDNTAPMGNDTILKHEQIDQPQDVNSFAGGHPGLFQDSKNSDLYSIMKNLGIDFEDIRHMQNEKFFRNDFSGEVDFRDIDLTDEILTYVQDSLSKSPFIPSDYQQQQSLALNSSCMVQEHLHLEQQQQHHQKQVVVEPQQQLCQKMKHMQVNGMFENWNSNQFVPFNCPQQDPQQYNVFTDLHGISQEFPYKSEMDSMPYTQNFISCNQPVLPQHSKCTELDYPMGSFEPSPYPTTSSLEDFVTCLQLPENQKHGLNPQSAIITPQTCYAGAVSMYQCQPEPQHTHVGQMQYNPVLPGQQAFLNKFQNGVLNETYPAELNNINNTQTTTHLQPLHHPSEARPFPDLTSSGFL
Chain of Peroxisome proliferator-activated receptor gamma (Homo sapiens) (P37231 whole entry, looked up): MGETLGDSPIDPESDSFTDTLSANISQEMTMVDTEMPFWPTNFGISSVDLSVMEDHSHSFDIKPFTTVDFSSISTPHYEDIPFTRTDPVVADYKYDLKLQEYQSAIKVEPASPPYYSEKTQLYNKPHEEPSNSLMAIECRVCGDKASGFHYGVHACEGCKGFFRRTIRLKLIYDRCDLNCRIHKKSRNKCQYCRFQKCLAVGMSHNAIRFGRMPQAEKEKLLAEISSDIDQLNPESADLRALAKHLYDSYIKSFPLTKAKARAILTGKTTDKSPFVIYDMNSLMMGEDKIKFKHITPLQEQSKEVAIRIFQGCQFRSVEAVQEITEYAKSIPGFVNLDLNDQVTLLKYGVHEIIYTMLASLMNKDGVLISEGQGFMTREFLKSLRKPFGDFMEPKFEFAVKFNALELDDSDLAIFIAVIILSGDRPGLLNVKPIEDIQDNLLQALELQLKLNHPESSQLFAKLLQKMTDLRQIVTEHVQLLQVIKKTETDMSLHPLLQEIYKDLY
Chain of Aromatase (Homo sapiens) (P11511 whole entry, looked up): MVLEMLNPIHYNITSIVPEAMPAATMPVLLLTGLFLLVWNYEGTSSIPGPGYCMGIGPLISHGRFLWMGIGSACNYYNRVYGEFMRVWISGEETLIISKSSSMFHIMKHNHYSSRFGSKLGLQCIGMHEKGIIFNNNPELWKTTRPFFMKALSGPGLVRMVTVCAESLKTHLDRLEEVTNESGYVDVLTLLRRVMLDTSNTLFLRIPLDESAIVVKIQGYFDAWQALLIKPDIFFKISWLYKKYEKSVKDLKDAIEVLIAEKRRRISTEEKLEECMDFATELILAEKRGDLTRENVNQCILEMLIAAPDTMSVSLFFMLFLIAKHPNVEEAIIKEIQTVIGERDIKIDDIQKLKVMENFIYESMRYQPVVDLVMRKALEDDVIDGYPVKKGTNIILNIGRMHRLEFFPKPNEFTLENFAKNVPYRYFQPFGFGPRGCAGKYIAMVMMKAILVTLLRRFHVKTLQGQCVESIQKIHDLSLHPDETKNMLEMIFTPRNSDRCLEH

O=C(O)c1ccccc1[O-].O=C(O)c1ccccc1[O-].[Zn+2]
inactive: [1] | [2] | [3] | [4] | [5] | [6] | [7] | [8] | [9] | [10] | [11] | [12]

CNC(C)[C@@H]1CC[C@@H](N)[C@@H](O[C@H]2[C@H](O)[C@@H](O[C@H]3OC[C@](C)(O)[C@H](NC)[C@H]3O)[C@H](N)C[C@@H]2N)O1 (stereo not given in full)
not listed: [2] | [9] | [10]
inactive: all other assays above
